Reference: the supplement of paper PMC10849652
About 7,900 targets were measured; listed, in parts, are those with a hit and a random draw of the rest. About 0.6% of all pairs of compound and target were hits. Unmarked numbers belong to inactive results.

How the values were obtained:
Assay in all cases: log2 fold change, soluble protein after heating vs DMSO (PISA); higher = thermal stabilisation; K562 cells, 10 uM, 30 min; active = over 0.2 and 3.5 SD of the protein, either way, in both replicates (recomputed)
erlotinib = compound: C#Cc1cccc(Nc2ncnc3cc(OCCOC)c(OCCOC)cc23)c1 [erlotinib]
Method in brief: (§1)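 K562 cells at 2×10^6 cells/mL were exposed to 10 μM compound for 30 min, then aliquots were heated for 3 min across 48°C-58°C, pooled, and extracted in PBS containing 0.5% NP-40 at 4°C. The supernatant after 21,000xg for 90 min was taken as soluble protein and measured by TMTpro 16plex LC-MS/MS with channel sums equalised. Thermal stability is reported relative to control samples, with values from duplicates. Fold changes are given on a log2 scale.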

[1] = compound: C/C(=N\NC(=O)C1=CC(=CC=C1)S(=O)(=O)N2CCOCC2)/C3=C(C=CC(=C3)Cl)O
Method in brief: as §1

[2] = compound: C1=CC(=C(C=C1Cl)C2=NC3=NC=CN=C3C(=N2)NC4=CC=NC=C4)F
Method in brief: as §1

[3] = compound: C1=CC(=CC=C1C2=NC3=C(N2)C=C(C=C3)C(=O)N)OC4=CC=C(C=C4)Cl
Method in brief: as §1

[4] = compound: C1=CC2=C(C=CC(=C2)/C=C\3/C(=O)NC(=NCC4=CC=CS4)S3)N=C1
Method in brief: as §1

[5] = compound: C1=CC2=NC=CN=C2C=C1/C=C/3\C(=O)NC(=O)S3
Method in brief: as §1

[6] = compound: C1=CC=C(C=C1)C2=NC(=C(N2)C3=CC=NC=C3)C4=CC(=C(C=C4)Cl)O
Method in brief: as §1

[7] = compound: C1=CC=C2C(=C1)C3=NNC4=CC=CC(=C43)C2=O
Method in brief: as §1

[8] = compound: C1CCN(C1)C(=O)NC2=CC=CC(=C2)NC3=NC=C(C(=N3)NCCC4=CN=CN4)Br
Method in brief: as §1

[9] = compound: C1CN(CCC1(CC2=CC=C(C=C2)Cl)N)C3=NC=NC4=C3C=CN4
Method in brief: as §1

UniProt Q8IY95, sequence (Q8IY95 whole entry, looked up): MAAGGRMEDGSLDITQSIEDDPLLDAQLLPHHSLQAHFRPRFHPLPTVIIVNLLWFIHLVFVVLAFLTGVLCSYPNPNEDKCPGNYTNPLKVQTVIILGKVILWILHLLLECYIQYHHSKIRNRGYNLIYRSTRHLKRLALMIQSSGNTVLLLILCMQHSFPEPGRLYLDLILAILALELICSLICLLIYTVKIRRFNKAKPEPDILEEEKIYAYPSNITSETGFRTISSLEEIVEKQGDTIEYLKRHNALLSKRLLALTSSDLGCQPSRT
UniProt Q8NEZ2, sequence (Q8NEZ2 whole entry, looked up): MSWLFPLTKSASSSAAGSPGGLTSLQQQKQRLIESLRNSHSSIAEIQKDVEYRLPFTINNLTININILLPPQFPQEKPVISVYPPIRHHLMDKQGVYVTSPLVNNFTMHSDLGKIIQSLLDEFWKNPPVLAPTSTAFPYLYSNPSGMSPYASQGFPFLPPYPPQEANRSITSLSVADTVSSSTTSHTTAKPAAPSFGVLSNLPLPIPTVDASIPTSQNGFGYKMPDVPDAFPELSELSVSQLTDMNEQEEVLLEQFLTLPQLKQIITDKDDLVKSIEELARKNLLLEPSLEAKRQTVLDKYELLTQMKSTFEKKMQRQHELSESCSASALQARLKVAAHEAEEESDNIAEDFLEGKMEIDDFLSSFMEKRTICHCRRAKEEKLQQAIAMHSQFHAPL
UniProt Q6ZXV5, sequence (Q6ZXV5 whole entry, looked up): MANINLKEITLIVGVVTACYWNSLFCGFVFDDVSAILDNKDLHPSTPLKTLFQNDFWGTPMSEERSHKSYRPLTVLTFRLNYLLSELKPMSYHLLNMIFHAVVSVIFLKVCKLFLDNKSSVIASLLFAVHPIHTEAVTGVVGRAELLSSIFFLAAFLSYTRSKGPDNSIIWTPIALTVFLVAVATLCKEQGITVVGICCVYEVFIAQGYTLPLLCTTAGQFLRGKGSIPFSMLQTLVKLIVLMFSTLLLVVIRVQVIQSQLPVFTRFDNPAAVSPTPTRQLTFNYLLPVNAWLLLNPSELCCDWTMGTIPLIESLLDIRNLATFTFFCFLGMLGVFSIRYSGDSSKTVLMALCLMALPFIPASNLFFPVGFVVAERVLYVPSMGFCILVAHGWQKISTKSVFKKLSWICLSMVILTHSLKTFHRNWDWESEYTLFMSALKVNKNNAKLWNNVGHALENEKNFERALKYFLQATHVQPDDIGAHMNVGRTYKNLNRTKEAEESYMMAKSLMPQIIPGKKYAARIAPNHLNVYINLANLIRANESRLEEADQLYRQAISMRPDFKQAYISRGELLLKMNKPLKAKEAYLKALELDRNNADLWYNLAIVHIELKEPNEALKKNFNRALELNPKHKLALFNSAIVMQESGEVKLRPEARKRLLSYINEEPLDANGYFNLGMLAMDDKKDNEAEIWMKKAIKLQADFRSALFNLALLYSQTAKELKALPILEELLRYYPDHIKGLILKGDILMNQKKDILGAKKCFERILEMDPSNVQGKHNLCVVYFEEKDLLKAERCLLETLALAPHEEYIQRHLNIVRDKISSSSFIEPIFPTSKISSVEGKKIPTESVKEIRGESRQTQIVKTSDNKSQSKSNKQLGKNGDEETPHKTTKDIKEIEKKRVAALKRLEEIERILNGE
UniProt Q16881, sequence (Q16881 whole entry, looked up): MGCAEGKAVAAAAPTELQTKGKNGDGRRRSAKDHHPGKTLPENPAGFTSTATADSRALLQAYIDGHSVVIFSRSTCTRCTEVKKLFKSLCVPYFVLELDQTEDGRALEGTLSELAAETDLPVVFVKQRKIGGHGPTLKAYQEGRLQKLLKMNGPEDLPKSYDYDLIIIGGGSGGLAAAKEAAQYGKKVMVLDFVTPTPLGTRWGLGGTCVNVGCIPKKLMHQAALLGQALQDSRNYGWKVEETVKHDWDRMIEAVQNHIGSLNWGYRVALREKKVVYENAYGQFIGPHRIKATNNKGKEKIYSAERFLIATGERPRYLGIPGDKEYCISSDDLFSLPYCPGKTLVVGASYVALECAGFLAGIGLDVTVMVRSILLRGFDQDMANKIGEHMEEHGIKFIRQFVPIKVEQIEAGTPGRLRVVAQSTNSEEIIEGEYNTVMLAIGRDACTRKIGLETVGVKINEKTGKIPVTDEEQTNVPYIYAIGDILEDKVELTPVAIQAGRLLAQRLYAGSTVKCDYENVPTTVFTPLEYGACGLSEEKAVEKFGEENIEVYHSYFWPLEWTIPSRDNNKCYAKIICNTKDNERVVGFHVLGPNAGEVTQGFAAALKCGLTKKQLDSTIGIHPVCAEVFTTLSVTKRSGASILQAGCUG
UniProt Q6PID6, sequence (Q6PID6 whole entry, looked up): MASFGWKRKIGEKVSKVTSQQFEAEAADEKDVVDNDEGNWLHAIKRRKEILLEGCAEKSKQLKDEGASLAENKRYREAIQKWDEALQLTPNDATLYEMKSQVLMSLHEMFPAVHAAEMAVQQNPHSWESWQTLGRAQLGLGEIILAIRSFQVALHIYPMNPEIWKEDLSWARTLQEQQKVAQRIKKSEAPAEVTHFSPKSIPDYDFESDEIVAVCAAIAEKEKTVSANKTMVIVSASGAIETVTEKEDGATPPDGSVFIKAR
UniProt Q15906, sequence (Q15906 whole entry, looked up): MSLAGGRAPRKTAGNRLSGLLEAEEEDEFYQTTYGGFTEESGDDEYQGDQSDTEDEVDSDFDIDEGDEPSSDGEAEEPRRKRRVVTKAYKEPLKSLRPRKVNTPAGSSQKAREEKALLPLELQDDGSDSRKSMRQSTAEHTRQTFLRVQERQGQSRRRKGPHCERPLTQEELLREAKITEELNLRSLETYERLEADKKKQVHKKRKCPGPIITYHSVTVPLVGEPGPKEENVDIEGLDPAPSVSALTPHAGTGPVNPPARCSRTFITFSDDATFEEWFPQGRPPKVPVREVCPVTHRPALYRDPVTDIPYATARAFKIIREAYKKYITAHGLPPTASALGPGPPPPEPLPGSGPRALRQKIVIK
UniProt Q6VEQ5, sequence (Q6VEQ5 whole entry, looked up): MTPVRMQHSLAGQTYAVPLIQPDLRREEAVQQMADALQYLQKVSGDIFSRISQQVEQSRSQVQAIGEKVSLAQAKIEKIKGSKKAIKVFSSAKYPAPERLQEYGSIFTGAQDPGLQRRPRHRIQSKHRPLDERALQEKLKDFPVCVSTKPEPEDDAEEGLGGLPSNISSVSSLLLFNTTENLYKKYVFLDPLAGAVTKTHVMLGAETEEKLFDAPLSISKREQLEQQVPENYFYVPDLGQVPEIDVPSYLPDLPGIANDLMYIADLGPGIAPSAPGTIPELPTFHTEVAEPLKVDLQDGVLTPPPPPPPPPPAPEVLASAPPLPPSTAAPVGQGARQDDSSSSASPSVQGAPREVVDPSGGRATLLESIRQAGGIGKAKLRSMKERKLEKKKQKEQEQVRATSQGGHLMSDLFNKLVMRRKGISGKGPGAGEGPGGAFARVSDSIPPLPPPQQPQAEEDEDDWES
UniProt O00220, sequence (O00220 whole entry, looked up): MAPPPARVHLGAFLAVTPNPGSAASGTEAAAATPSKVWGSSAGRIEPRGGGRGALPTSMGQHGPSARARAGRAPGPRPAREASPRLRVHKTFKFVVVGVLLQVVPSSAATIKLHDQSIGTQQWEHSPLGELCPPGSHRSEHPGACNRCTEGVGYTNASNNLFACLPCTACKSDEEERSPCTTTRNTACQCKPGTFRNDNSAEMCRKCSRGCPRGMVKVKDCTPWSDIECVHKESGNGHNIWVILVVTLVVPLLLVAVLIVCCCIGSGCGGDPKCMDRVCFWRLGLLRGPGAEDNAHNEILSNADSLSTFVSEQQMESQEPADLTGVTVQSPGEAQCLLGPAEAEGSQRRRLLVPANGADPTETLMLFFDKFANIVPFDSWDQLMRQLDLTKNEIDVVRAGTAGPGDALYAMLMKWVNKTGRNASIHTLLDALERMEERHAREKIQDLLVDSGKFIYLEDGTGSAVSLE
UniProt Q5R3I4, sequence (Q5R3I4 whole entry, looked up): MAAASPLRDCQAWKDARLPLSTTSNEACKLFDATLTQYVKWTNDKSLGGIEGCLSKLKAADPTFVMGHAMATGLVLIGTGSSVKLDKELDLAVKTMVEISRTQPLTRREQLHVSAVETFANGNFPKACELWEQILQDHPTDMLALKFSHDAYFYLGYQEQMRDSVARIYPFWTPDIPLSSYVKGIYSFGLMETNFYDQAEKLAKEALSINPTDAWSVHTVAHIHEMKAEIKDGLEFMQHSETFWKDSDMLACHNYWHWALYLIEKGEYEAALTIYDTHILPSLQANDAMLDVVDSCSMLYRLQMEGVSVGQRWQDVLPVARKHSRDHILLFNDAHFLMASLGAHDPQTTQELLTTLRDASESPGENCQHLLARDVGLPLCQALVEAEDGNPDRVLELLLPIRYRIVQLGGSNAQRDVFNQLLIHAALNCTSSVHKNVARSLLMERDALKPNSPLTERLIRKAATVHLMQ
UniProt O14773, sequence (O14773 whole entry, looked up): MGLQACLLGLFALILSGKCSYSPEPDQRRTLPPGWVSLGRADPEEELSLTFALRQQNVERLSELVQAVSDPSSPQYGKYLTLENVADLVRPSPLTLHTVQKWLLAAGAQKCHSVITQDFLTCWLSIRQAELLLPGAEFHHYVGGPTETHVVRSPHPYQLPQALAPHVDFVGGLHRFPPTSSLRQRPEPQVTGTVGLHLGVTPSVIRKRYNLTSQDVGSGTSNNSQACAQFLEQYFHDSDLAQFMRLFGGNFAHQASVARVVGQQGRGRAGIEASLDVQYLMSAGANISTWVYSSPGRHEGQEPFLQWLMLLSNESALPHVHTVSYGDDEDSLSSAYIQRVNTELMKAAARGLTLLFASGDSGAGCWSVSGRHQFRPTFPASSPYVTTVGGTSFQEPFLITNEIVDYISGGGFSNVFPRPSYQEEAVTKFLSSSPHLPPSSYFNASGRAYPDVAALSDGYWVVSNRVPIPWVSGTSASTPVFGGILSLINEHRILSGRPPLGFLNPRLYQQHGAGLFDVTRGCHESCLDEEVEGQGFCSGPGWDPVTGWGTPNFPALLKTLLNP

| Target | log2 fold change (erlotinib) | log2 fold change [1] | log2 fold change [2] | log2 fold change [3] | log2 fold change [4] | log2 fold change [5] | log2 fold change [6] | log2 fold change [7] | log2 fold change [8] | log2 fold change [9] |
| --- | --- | --- | --- | --- | --- | --- | --- | --- | --- | --- |
| XRCC6 (UniProt P12956) | 0.025 | 0.103 | 0.093 | 0.011 | 0.065 | 0.031 | -0.023 | -0.036 | -0.043 | -0.025 |
| TNFRSF10A (UniProt O00220) | -0.01 | -0.05 | -0.023 | -0.014 | 0.049 | -0.012 | -0.026 | 0.018 | -0.039 | -0.049 |
| VPS72 isoform 2 (UniProt Q15906) | -0.017 | -0.062 | 0.053 | -0.108 | 0.04 | -0.094 | -0.054 | -0.134 | 0.056 | 0.028 |
| VDAC1 (UniProt C9JI87) | 0.277 | -0.05 | 0.095 | -0.01 | 0.13 | 0.124 | 0.091 | -0.04 |  |  |
| UBE2S (UniProt Q16763) | 0.01 | 0.064 | -0.025 | -0.021 | 0.052 | 0.014 | -0.008 | 0.014 | -0.02 | 0.029 |
| TTC38 (UniProt Q5R3I4) | 0.749 (active) | 0.032 | 0.082 | 0.072 | 0.021 | -0.002 | 0.035 | 0.09 | -0.06 | 0.025 |
| TTC33 (UniProt Q6PID6) | 0.065 | -0.035 | 0.019 | 0.001 | 0.176 | -0.107 | -0.045 | -0.038 |  |  |
| U2AF1 isoform 2 (UniProt Q01081) | 0.015 | 0.119 | -0.02 | -0.036 | -0.038 | 0.015 | 0.036 | -0.036 | -0.071 | -0.071 |
| UXT isoform 2 (UniProt Q9UBK9) | 0.925 (active) | -0.263 | 0.078 | 0.113 | 0.061 | -0.044 | -0.053 | 0.012 | -0.036 | -0.086 |
| TMTC3 (UniProt Q6ZXV5) | 0 | 0 | 0.007 | 0.023 | 0.042 | 0.002 | 0.001 | -0.001 | -0.064 | -0.014 |
| TMEM263 (UniProt Q8WUH6) | 0.093 | 0.024 | 0.024 | -0.012 | 0.058 | -0.013 | 0.02 | -0.101 | 0.036 | 0.022 |
| UHRF1BP1 (UniProt Q6BDS2) | -0.018 | -0.01 | 0.011 | 0.033 | 0.001 | 0.008 | -0.017 | -0.009 | -0.013 | 0.008 |
| USP34 (UniProt Q70CQ2) | 0.065 | 0.074 | 0.026 | -0.02 | 0.145 | -0.013 | 0.027 | -0.043 | 0.015 | -0.086 |
| TMEM192 (UniProt Q8IY95) | 0.044 | -0.017 | 0.011 | -0.008 | -0.011 | 0.067 | 0.011 | -0.017 | 0.039 | 0.038 |
| WASHC2A (UniProt Q641Q2) | 0.008 | -0.026 | -0.025 | 0.002 | 0.004 | 0.058 | -0.072 | -0.037 | 0.029 | -0.017 |
| TUBA4A (UniProt P68366) | 0.016 | 0.048 | 0.048 | -0.038 | 0.069 | -0.04 | -0.037 | 0.027 | -0.015 | 0.075 |
| TYW1 (UniProt Q9NV66) | -0.045 | 0.012 | 0.055 | 0.057 | 0.003 | 0.009 | 0.042 | 0.057 | -0.041 | 0.022 |
| WASHC3 (UniProt Q9Y3C0) | 0.029 | -0.015 | 0.053 | 0.007 | 0.12 | 0.036 | 0.017 | -0.114 | -0.041 | 0.059 |
| VARS2, A0A0G2JL52 | 0.012 | 0.006 | -0.002 | 0 | 0.046 | -0.006 | 0.026 | 0.003 | 0.006 | -0.01 |
| TPP1 (UniProt O14773) | 0.013 | 0.009 | 0.059 | -0.015 | -0.007 | 0.024 | 0.034 | -0.014 | -0.012 | -0.017 |
| TXNRD1 (UniProt Q16881) | 0.021 | 0.049 | 0.057 | -0.006 | 0.009 | 0.074 | 0.027 | 0.019 | 0.005 | 0.046 |
| VPS37A (UniProt Q8NEZ2) | 0.127 | 0.113 | -0.042 | -0.097 | -0.054 | 0.059 | 0.098 | 0.044 | 0.036 | 0.008 |
| TMEM9B (UniProt Q9NQ34) | 0.062 | -0.044 | 0.009 | -0.006 | 0.055 | -0.013 | -0.016 | -0.016 | -0.006 | 0.042 |
| WASH2P (UniProt Q6VEQ5) | 0.005 | -0.02 | -0.084 | 0.003 | 0.041 | 0.038 | 0.014 | 0.011 | 0.117 | 0.013 |
| VPS41 (UniProt P49754) | -0.022 | 0.076 | -0.049 | -0.018 | 0.086 | 0.056 | 0.004 | 0.031 | 0.043 | -0.058 |
| WDR18 (UniProt Q9BV38) | 0.058 | 0.039 | 0.024 | -0.015 | -0.111 | 0.031 | -0.045 | 0.011 | -0.035 | 0.065 |
| WAPL isoform 3 (UniProt Q7Z5K2) | 0.031 | 0.017 | 0.048 | -0.037 | 0.057 | 0.144 | 0.059 | -0.012 | -0.217 | -0.062 |
| TTI2 (UniProt Q6NXR4) | 0 | 0.053 | 0.003 | -0.035 | 0.029 | -0.036 | -0.095 | 0.046 | 0.008 | -0.028 |
| TMEM177 (UniProt Q53S58) | 0.058 | 0.044 | 0.03 | -0.025 | 0.062 | -0.015 | -0.034 | 0.01 | 0.028 | 0.132 |
| UPF3B (UniProt Q9BZI7) | -0.108 | -0.149 | -0.703 (active) | 0.088 | -0.053 | -0.072 | -0.019 | -0.016 | 0.117 | -0.097 |
